From PubChem
Compounds with a hit are over-represented: about 4.6% of the library has one in this group of screens.
tim10-1 inh: growth inhibitors of tim10-1 mutant yeast | S. cerevisiae tim10-1 ts strain growth, BacTiter-Glo, 24 h | inhibition, % at 20 µM | 330,000 tested, 2.2% active | AID 463190;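 active = inhibition of at least 40%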;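 also: mutant grown at 25 °C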
TIM10 inh: TIM10 yeast growth inhibition. S. cerevisiae TIM10 strain growth, BacTiter-Glo luminescence, 24 h. inhibition, % at 10 µM. 330,000 tested, 1.4% active;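 active = inhibition of 40% or more at the single tested concentration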;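 also: wild-type TIM10 isogenic control strain grown at permissive 25 °C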
NLRP3 yeast inh: blocks the NALP3 inflammasome reconstituted in yeast; Yeast reconstituted NLRP3/ASC/caspase-1, beta-gal luminescence, 24 h; inhibition, % at 10 µM; 330,000 tested, 0.39% active; AID 2825;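 active = inhibition of 50% or more; inactive = inhibition below 50%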
tim23-1 inh: inhibits growth of tim23-1 mutant yeast. AID 463212. S. cerevisiae tim23-1 growth, BacTiter-Glo luminescence, 24 h. inhibition, % at 20 µM. 330,000 tested, 1.3% active;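 active = growth inhibition of the mutant yeast at or above 50%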;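 also: temperature-sensitive mutant grown at 25 °C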
PfHsp90 set2: inhibits growth of yeast expressing Plasmodium falciparum Hsp90 | inhibition, % at 9.4 µM | S. cerevisiae expressing PfHsp90, BacTiter-Glo ATP, 48 h; yeast lacking PDR1 and PDR3 efflux regulators | 310,000 tested, 0.32% active;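 active = every replicate shows inhibition above about 80%, whatever the replicate mean, limit read from the data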
SKKanGAS inh: SKKanGAS growth inhibition. inhibition, % at 7.5 µM. S. pyogenes SKKanGAS, kanamycin growth, BacTiter-Glo, 6 h. AID 1662. 300,000 tested, 1.3% active;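 active = mean replicate score, as percent of positive control median, at least 50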;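 also: strain carries kanamycin resistance gene driven by streptokinase promoter and grows in 40 µg/ml kanamycin; loss of luminescence reflects streptokinase promoter inhibition or plain growth inhibition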
tim10-1 conf: confirmation of tim10-1 mutant yeast growth inhibitors; inhibition, % at 20 µM; shares compounds with tim10-1 inh; AID 463213; S. cerevisiae tim10-1 ts strain growth, BacTiter-Glo, 24 h; 7,400 tested, 56% active;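 active = inhibition of yeast growth at or above a set limit in either of two repeat tests at 20 µM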;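 also: tim10-1 mutant grown at permissive 25 °C to find synthetic lethal compounds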
TIM10 conf: confirmation of TIM10 yeast growth inhibitors | shares compounds with TIM10 inh | 4,600 tested, 63% active | S. cerevisiae tim10 strain growth, BacTiter-Glo luminescence, 24 h | AID 463215 | inhibition, % at 10 µM;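 active = inhibition of yeast growth at or above a set limit in either of two replicates at 10 µM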; also: this counterscreen used the strain with wild-type TIM10
tim23-1 confirm: confirmation of tim23-1 mutant yeast growth inhibitors. shares compounds with tim23-1 inh. S. cerevisiae tim23-1 growth, BacTiter-Glo luminescence, 24 h. inhibition, % at 20 µM. 4,400 tested, 83% active. AID 463218;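 active = inhibition above about 39% in either of two replicate wells at 20 µM, limit read from the data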;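 also: temperature-sensitive tim23-1 mutant grown at 25 °C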
Of the large screens only hits and unclear results are named; the others gave an inactive call (follow-up assays come after a bar, where shown).

CC(=O)Nc1ccc(C2=NN(c3ccccc3)C(c3ccccc3)C2)cc1 (configuration not stated)	none
COc1ccc(/C=C/C(=O)ONC2=NCCCCC2)cc1OC	tim10-1 inh 67.6, TIM10 inh 49.0, tim23-1 inh 58.4 | tim10-1 conf 68.6 | TIM10 conf 37.0 | tim23-1 confirm inactive
O=C(Cc1ccc(Br)cc1)OCC(=O)N1CCCCCC1	none (no result: SKKanGAS inh)
Cc1nc2scc(C)n2c(=O)c1S(=O)(=O)Nc1ccc(N2CCOCC2)c(Cl)c1	none
CN(CC(=O)Nc1ccc(S(=O)(=O)N2CCOCC2)cc1)Cc1ccc(F)cc1	none (no result: SKKanGAS inh)
Cc1ccc(C(=O)NC(=S)NNC(=O)c2ccccc2[N+](=O)[O-])cc1	tim10-1 inh 46.7, TIM10 inh 46.9, tim23-1 inh 61.0 (no result: SKKanGAS inh) | tim10-1 conf 42.5 | TIM10 conf 61.0 | tim23-1 confirm 49.2
N/C(=N\OC(=O)C1CCCCC1)c1ccc(Br)cc1	tim10-1 inh 60.7, TIM10 inh 44.7, tim23-1 inh 68.0 | tim10-1 conf 55.3 | TIM10 conf 66.0 | tim23-1 confirm 75.3
CCN(CC)C(=O)Cn1cc(C(=O)C(=O)NCc2ccco2)c2ccccc21	none
O=S(=O)(c1cccs1)N1CCN(c2ccnc3cc(Cl)ccc23)CC1	tim10-1 inh 45.4, tim23-1 inh 51.3 | tim10-1 conf 35.2 | tim23-1 confirm 44.3
Cc1ccc(SCCNS(=O)(=O)c2ccc3c(c2)OCCO3)cc1	tim10-1 inh 52, TIM10 inh 51, tim23-1 inh 55 | tim10-1 conf 42 | TIM10 conf inactive | tim23-1 confirm 53
O=C1CCCc2c1[nH]c1ccccc21	none (no result: PfHsp90 set2)
COc1ccc(S(=O)(=O)NCc2ccc(C)cc2)cc1	tim10-1 inh 48, tim23-1 inh 56 | tim10-1 conf inactive | tim23-1 confirm 43
COC(=O)c1ccc2c(c1)C(C)(C)C(/C=C/c1ccccc1O)=[N+]2C	tim10-1 inh 65, TIM10 inh 56, tim23-1 inh 66 | tim10-1 conf 57 | TIM10 conf 53 | tim23-1 confirm 71
COCCOC(=O)C(C#N)c1nc2ccccc2nc1N1CCCC1 (configuration not stated)	none
O=C(Nc1ccc(S(=O)(=O)N2CCOCC2)cc1)c1ccc([N+](=O)[O-])o1	none
Cc1cc(Nc2ccccc2)nc(NCc2ccccc2)n1	none
O=C1CS(=O)(=O)N(Cc2ccccc2F)c2ccc(Br)cc21	tim10-1 inh 41, tim23-1 inh 72 (no result: NLRP3 yeast inh, SKKanGAS inh) | tim10-1 conf 47 | tim23-1 confirm 61
Fc1ccc(Sc2nc(-c3ccccc3)nnc2C(F)(F)F)cc1	tim10-1 inh 60.3, tim23-1 inh 59.5 | tim10-1 conf 35.8 | tim23-1 confirm 55.4
COc1ccc(-c2cc3ccccc3oc2=O)cc1NC(=O)c1ccc([N+](=O)[O-])o1	tim10-1 inh 66.0, TIM10 inh 62.4, tim23-1 inh 70.5 (no result: PfHsp90 set2) | tim10-1 conf 63.7 | TIM10 conf 71.8 | tim23-1 confirm 41.0
CCn1cc2nc(SCC(=O)Nc3ccccc3F)n(Cc3ccccc3)c(=O)c2n1	none
CS(=O)(=O)N(CC(=O)Nc1ccc(S(=O)(=O)N2CCOCC2)cc1)c1cccc(F)c1	none
COc1cc(/C=N/Nc2cccc3cccnc23)cc(OC)c1O	none
COc1cccc(CNS(=O)(=O)c2ccc3c(c2)oc(=O)n3C)c1	none
CCOC(=O)C1=C(CSc2nc(CC)c(C)cc2C#N)OC(N)=C(C#N)C1c1ccc(OC)cc1 (configuration not stated)	tim10-1 inh 41, tim23-1 inh 54 (no result: PfHsp90 set2) | tim10-1 conf inactive | tim23-1 confirm 61
